# Screens as filed in PubChem.
# Sampled rows, rich in hits. Any-hit rate of the full collection: about 3.7%.
# B2AR arrestin ag: ADRB2 beta-arrestin recruitment. Potency, µM (titrated, usually from 46.1 µM), hits mostly activators. P07550. AID 1347077. 44,000 tested, under 10 active. HTLA Tango cells, beta-arrestin recruitment, luciferase luminescence, 18 h
# Target sequence (P07550 whole entry, looked up): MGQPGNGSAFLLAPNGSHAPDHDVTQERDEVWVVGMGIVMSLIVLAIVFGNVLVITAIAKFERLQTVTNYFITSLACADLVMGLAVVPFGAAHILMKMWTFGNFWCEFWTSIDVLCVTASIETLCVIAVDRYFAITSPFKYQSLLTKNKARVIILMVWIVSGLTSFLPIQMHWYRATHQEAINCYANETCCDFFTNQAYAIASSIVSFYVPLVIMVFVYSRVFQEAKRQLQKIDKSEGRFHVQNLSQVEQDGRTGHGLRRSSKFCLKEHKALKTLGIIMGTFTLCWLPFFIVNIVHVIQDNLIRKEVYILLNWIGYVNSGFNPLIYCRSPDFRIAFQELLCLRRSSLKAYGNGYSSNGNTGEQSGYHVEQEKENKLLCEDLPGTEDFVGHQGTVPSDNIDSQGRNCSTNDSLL
#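 Receptor–beta-arrestin recruitment read by tTA-responsive luciferase: compound titrations (up to 46 µM) incubated 18 h with Tango cells, then luminescent substrate 15 min at room temperature. Concentration-response fits classified by r2, efficacy and activity.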
# GALK inhibitor: inhibitors of human galactokinase (GALK). recombinant GALK, Kinase-Glo ATP luminescence, 1 h. Potency, µM (highest dose often 57.5 µM), most hits filed as inhibitors. 44,000 tested, under 10 active
#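 Luminescent ATP-depletion readout (Kinase-Glo Plus, 10 min) after 1 h RT reaction of 5 nM GALK, 35 uM ATP, 100 uM galactose, pH 8.0 HEPES buffer. Decreased kinase activity scored as inhibition.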
# HTT prom inh: inhibits huntingtin promoter activity | HEK293 HTT promoter firefly luciferase reporter, 24 h | AID 1508623 | Potency, µM (top dose mostly 57.5 µM), hits mostly inhibitors | 48,000 compounds, 0.93% hits; further: nearly all actives have a fitted effect of over 50% in size
#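 Quantitative HTS used concentration series of up to 57.5 uM final on HEK293 luciferase reporter cells, 24 h at 37 degrees C. Readout was Dual-Glo firefly luminescence.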
# HTT-AS promoter: activates huntingtin-antisense promoter activity; Potency, µM (doses to about 57.5 µM), hits mostly activators; 48,000 compounds, 0.24% hits; HEK293 HTT-AS promoter firefly luciferase reporter, 24 h; response scale: percent change from vehicle, -100% = no light; AID 1508624; further: nearly all actives have a fitted effect of over 55% in size
#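 Luminescence was read after Dual-Glo reagent and a 10 min room-temperature incubation. Values were normalized to vehicle (0% activity) and zero RLU (-100% activity). Reporter HEK293 cells had been exposed to compounds (up to 57.5 uM final) for 24 h.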
# PTAP-TSG101 blk: inhibitors of HIV-1 PTAP binding to human TSG101, validation | Fluorescence polarization, FITC-PTAP peptide/Tsg101, 20 min | Q99816 | 44,000 tested, under 10 active | Potency, µM (top dose mostly 115 µM), actives largely listed as inhibitors
#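 Read-out is FITC fluorescence polarization. Compounds were added to Tsg101 binding domain (10 uM final), then FITC-PTAP peptide (50 nM final), 20 min at r.t. Total S+P intensity flags fluorescent compounds.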
# GPR32 ag: activates human resolvin D1 receptor GPR32; activation, % at 76.9 µM; O75388; AID 1346428; CHO-K1 GPR32 beta-arrestin PathHunter luminescence, 90 min; zero percent set by DMSO-only wells; 48,000 compounds, 2.5% hits;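 active means activation of at least 60% and not above a set upper limit, about 1 call in 100 departs from these limits; inconclusive means activation of 40% to 60%, or above that upper limit; inactive means activation under 40%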
#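 Engineered CHO-K1 line co-expressing GPR32-ProLink and EA-beta-arrestin. Compound treatment lasted 90 min at 37 °C. Luminescence was recorded after 1 h with substrate at ambient temperature, relative to DMSO basal wells.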
# A number is an active result; n = inactive; u = inconclusive; x = not tested or not shown. Unless noted, the call rests on the fitted dose curve; in most records, active means well fitted curve in the direction sought with a large enough effect; inconclusive means small, poorly fitted or top-dose-only effect, or another doubt; inactive means no such curve, though single readings can be large; an effect the other way counts as inactive or inconclusive.
SMILES,B2AR arrestin ag,GALK inhibitor,HTT prom inh,HTT-AS promoter,PTAP-TSG101 blk,GPR32 ag
CC(C)C(C)C=CC(C)C1CCC2C3=CC=C4CC(O)CCC4(C)C3CCC21C (stereo not drawn),x,x,u,n,x,x
Cc1cc(CN2CCN(c3ccccc3F)CC2)cs1,n,n,n,n,n,101.6
Cc1ccc(Sc2c(C)nn(C(=O)c3ccc(Br)cc3)c2C)cc1,n,n,n,n,n,n
CCC(=O)N1CCc2cc(CNS(=O)(=O)c3ccc(C(C)C)cc3)ccc21,n,n,n,n,n,109
CC(=O)N1CCN(c2ccc(OCc3nn(C)c(C)c3-c3cccc4c(CCCOc5cc(C)c(Cl)c(C)c5)c(C(=O)O)n(Cc5cccnc5)c34)cc2)CC1,x,x,n,n,x,x
CC[C@H]1OC(=O)[C@H](C)[C@@H](O[C@H]2C[C@@](C)(OC)[C@@H](O)[C@H](C)O2)[C@H](C)[C@@H](O[C@@H]2O[C@@H](C)C[C@H](N(C)C)[C@@H]2O)[C@](C)(O)C[C@@H](C)C(=O)[C@H](C)[C@@H](O)[C@]1(C)O,x,x,n,n,x,x
COc1ccc(-n2ccnc(NCc3ccc(Cl)cc3)c2=O)cc1,n,n,u,n,n,60
COc1ccccc1Cc1nc2ccccc2nc1SCC(=O)N1CCC(C)CC1,n,n,u,n,n,64
Cc1nc2nncn2c(NCc2ccc(Cl)cc2)c1C,n,n,u,n,n,76
Cc1cc(C(=O)N2CCN(c3cccc(Cl)c3)CC2)n(-c2ccccc2)n1,x,x,n,n,x,x
COc1ccc(-c2nc(C)c(CCNC(=O)c3c(F)cccc3F)s2)cc1,n,n,n,n,n,80
CCOc1ccc(C2CC(=O)n3nc(-c4ccc(C)cc4)nc3S2)cc1OC (stereo not drawn),n,n,n,n,n,74
O=C(CCCCCCC(=O)Nc1cccnc1)NO,x,x,n,n,x,x
CC(C)c1ccc(NC(=O)C2CCCN(S(=O)(=O)c3cccc4nonc34)C2)cc1 (stereo not drawn),n,n,n,n,n,n
Cc1ccc(NC(=O)CSc2nccn2Cc2ccco2)cc1Cl,n,n,n,12.6µM,n,n
CC1=C(c2ccc(Cl)cc2)S(=O)(=O)N=C1N1CCC(C(=O)NCCc2ccco2)CC1,n,n,u,n,n,n
CC(=O)c1ccc(NC(=O)CSc2nccn2Cc2ccco2)cc1,n,n,n,3.16µM,n,n
CN(CCCN1c2ccccc2CCc2ccccc21)CC(=O)c1ccc(Cl)cc1,x,x,n,n,x,109
COc1cc(C2c3c(-c4c(C)cc(C)cc4O)n[nH]c3C(=O)N2Cc2ccco2)cc(OC)c1OC (stereo not drawn),n,n,n,n,n,65
Cc1ccc(NC(=O)CSc2n[nH]c(-c3ccc(F)cc3)n2)cc1F,n,n,n,n,n,67
O=C(Nc1ccc(Br)cc1)c1cccc(S(=O)(=O)N2CCc3ccccc32)c1,n,n,25.1µM,n,n,n
COc1ccc(Cn2c(C(=O)O)c(CNCCc3ccco3)c3ccc(OC)cc32)cc1,n,n,n,n,n,n
CCOC(=O)[C@@H](N)CCC(=O)N[C@@H](CSCc1ccccc1)C(=O)N[C@@H](C(=O)OCC)c1ccccc1,x,x,n,n,x,x
CCOc1ccc(CC(=O)NCCc2sc(-c3cccc(F)c3)nc2C)cc1,n,n,u,n,n,69
COc1cccc(C(=O)NCCc2sc(-c3cccc(C)c3)nc2C)c1,n,n,n,n,n,n
SMILES,B2AR arrestin ag,GALK inhibitor,HTT prom inh,HTT-AS promoter,PTAP-TSG101 blk,GPR32 ag
N#CC(=C(N)Sc1ccc(N)cc1)c1ccccc1C(F)(F)F,x,x,n,n,x,x
Cc1cccc(C(=O)NNc2ncnc3c2cnn3-c2ccc(C)cc2C)c1,n,n,n,n,n,113
CC1(C)CC(=O)c2c(C(F)(F)F)nn(-c3ccc(C(N)=O)c(NC4CCC(O)CC4)c3)c2C1 (stereo not drawn),x,x,u,n,x,x
O=C(O)c1ccc(O)c2ncc(N3CCOCC3)cc12,x,x,n,n,x,x
Cc1nn(C(=O)c2ccccc2)c(C)c1Sc1ccc(Cl)cc1,n,n,u,n,n,107
COc1cc(Nc2nc3ccccc3nc2NS(=O)(=O)c2ccc(NC(=O)c3ccc(C)c(OC)c3)cc2)cc(OC)c1,x,x,u,n,x,x
COc1ccc(CCNC(=O)c2nc(SCc3ccccc3F)ncc2Cl)cc1OC,n,n,18µM,n,n,n
CC(C)(O)CC(=O)NCCn1ccc2ncnc(Nc3ccc(Oc4cccc(C(F)(F)F)c4)c(Cl)c3)c21,x,x,n,n,x,x
CC(=O)OCC(=O)[C@@]12OC(C)(C)O[C@H]1C[C@H]1[C@@H]3C[C@H](F)C4=CC(=O)C=C[C@]4(C)[C@@]3(F)[C@@H](O)C[C@@]12C,x,x,n,n,x,x
CN1CCC[C@H]1CCO[C@](C)(c1ccccc1)c1ccc(Cl)cc1,x,x,n,n,x,x
Cc1ccc(Cl)cc1N1CCN(C(=O)CCNS(=O)(=O)c2ccc3c(c2)CCN3C(=O)C2CC2)CC1,n,n,u,n,n,n
CN1C[C@H]2c3ccccc3Oc3ccc(Cl)cc3[C@@H]2C1,x,x,n,n,x,92
CC(=O)Nc1ccc([C@H](C)C(=O)Nc2ncc(C(C)C)s2)cc1,x,x,u,n,x,x
